Results reported in PubChem BioAssay AID777 (Sanford-Burnham Center for Chemical Genomics, 2007).
In all, about 96,000 compounds went through this assay and about 19,000 (20%) were called active.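 Rule for the calls: active = blocking of liver enzyme CYP2C9 beyond about 50% at 5 µM (limit read from the data); inactive = the rest.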 The list is a sample of the results.

The compounds below were run against Cytochrome P450 2C9 (Homo sapiens) (UniProt P11712) (assay: blockers of cytochrome P450 2C9 activity – biochemical, luminescence, ADME assay, primary screen (AID 777)). Settings: CYP2C9 Supersomes, luciferin-H conversion, at 5 µM, hits give high values.
Chain of Cytochrome P450 2C9 (Homo sapiens) (P11712 whole entry, looked up): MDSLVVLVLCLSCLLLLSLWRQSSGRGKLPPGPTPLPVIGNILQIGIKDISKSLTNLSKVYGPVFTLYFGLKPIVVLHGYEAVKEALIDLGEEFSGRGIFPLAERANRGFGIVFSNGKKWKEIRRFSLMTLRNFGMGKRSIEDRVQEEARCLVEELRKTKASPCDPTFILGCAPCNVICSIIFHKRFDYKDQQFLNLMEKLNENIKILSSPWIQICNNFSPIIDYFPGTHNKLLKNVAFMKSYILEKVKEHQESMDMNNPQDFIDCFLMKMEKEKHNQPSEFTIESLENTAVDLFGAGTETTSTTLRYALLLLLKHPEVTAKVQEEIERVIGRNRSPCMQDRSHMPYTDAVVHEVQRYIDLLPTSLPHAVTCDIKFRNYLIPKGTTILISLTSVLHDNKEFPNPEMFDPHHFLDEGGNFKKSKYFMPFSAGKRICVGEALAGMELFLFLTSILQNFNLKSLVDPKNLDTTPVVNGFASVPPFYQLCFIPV

inhibition, inactive:
COc1cc(/C=N/O)cc(Br)c1OCc1cccc(Cl)c1 -39.5%
CCn1c(CNc2ccc(OC)cc2)nnc1SCC(=O)c1ccc(OC)cc1 25.4%
O=C(c1cccs1)N1CCN(Cc2ccc3c(c2)OCO3)CC1 22.3%
O=C(NC(C(=O)NCCN1CCOCC1)C12CC3CC(CC(C3)C1)C2)C1CCCCC1 (stereo unspecified) 18.3%
CC(=O)Nc1cccc(/C(C)=N/NC(=O)c2ccccc2Cl)c1 0.2%
CCC(C)NC(=O)C1CCCN(C(=O)NC2CCCCC2)C1 (stereo unspecified) 19.9%
O=C(Cc1ccccc1)n1nc(-c2ccccc2)nc1NCc1ccco1 8.8%
Cc1ccc(Oc2ccc3c(c2)C(=O)N(c2cccc4cccnc24)C3=O)cc1 -11.5%
COc1ccccc1C(=O)C(O)c1ccccc1OC (stereo unspecified) -2.8%
CC(C)(C)c1cc2cccnc2n1Cc1cccc(F)c1 6.5%
C=C(C)CSc1nnc(-c2ccc(C)cc2)n1N 1.1%
Brc1ccc(C2=CC(c3ccco3)n3ncnc3N2)cc1 (stereo unspecified) 3.2%
CCc1ccccc1N(CC(=O)NCCSCc1ccco1)S(C)(=O)=O 25.8%
Cc1ccccc1S(=O)(=O)Cc1ccc(C(=O)NCCN2CCCCC2C)o1 (stereo unspecified) 11.1%
Cc1cc(C(=O)CSc2nc(N)cc(=O)[nH]2)c(C)n1CCc1ccc(Cl)cc1 11.4%
CC/C(C)=N/Nc1nc2sc3c(c2c(=O)[nH]1)CC(C)(C)OC3 30.9%
CC(C)(C)c1ccc(C(=O)NNC(=O)Cc2ccccc2)cc1 6.1%
Cc1ccsc1C(=O)OCC(=O)c1cc(C)n(CC2CCCO2)c1C (stereo unspecified) -70.9%
COc1ccc(NC(=O)NC2CC3CCCC(C2)N3Cc2ccccc2)cc1 (stereo unspecified) -6.4%
Cn1cnc([N+](=O)[O-])c1Sc1ccccc1 8.6%
O=C(COC(=O)c1ccc2c(c1)OCCO2)NCc1ccccc1 -9.3%
Cc1ccc2nc(-c3ccc(SCC(=O)Nc4cc(C)on4)nc3)[nH]c2c1 2.6%
O=C(NCCN1CCOCC1)c1c(F)c(F)c(F)c(F)c1F -21.8%
O=C(c1cccs1)N(C(=O)c1cccs1)c1ccccn1 21.5%
FC(F)(F)c1cccc(-c2cc3ccccc3nc2N2CCCC2)c1 11.5%
Cc1cc(OCCOc2cccc3cccnc23)c(C)cc1Cl -170%
O=C(O)CSCC(=O)Nc1cccc(C(F)(F)F)c1 18.9%
COc1ccc(N(CC(=O)NC2CCCCCCC2)S(=O)(=O)c2c(C)nn(C)c2C)cc1 40.5%
COc1ccc(-n2nnc3c(=O)n(CC(=O)N4CCC(Cc5ccccc5)CC4)cnc32)cc1 17.9%
CSCCC(NS(=O)(=O)c1ccc2c(c1)oc(=O)n2C)C(=O)NC1CCCc2ccccc21 (stereo unspecified) -0.6%
Cc1cccc(NC(=O)CSc2nc3c(c(=O)[nH]2)CCCC3)c1C 35.7%
Cc1cc(C)c(C#N)c(SCS(=O)c2ccc(C(C)(C)C)cc2)n1 (stereo unspecified) -50.8%
Cc1ccc(Cc2c(C)nc3nc(SCC(=O)NCCN4CCOCC4)nn3c2C)cc1 9%
COc1ccc(-c2nc3n(c2Br)CCC3)cc1 2.9%
CC(C)(C)c1cc(C(=O)NCc2cccnc2)ccn1 12.2%
CCN(c1ccccc1)S(=O)(=O)c1ccc(NC(=O)C(C)(C)C)cc1 31.5%
Cn1c(=O)c2c(nc(SCCNS(=O)(=O)c3ccccc3)n2C)n(C)c1=O 42.7%
CC1C(c2ccccc2)=[N+]([O-])C2(CCCC2)N1O (stereo unspecified) 37.7%
Cc1ccc(-c2nc(C)sc2CC(=O)O)cc1 5.6%
Cc1ccc(S/C(=N\S(=O)(=O)c2ccc(Cl)cc2)c2ccccc2)cc1 48.7%
O=C1c2cccc3cc(Br)cc(c23)C(=O)N1Nc1ccccc1 -74%
COc1ccc(O)c(C=Nc2cc(C)on2)c1 -5.4%
CCC1(CC)NC(=O)N(CC(=O)OCC(=O)Nc2ccc(C(F)(F)F)cc2)C1=O -10.3%
COCC(=O)Nc1nnc(COc2ccccc2)s1 -2.1%
COC(=O)c1sccc1NC(=O)c1csc2c1CCCC2 13.7%
COc1ccccc1NC(=S)NC(=O)C(C)C 12.2%
COC(=O)c1cccc(NC(=O)CSc2nc(C)cc(=O)[nH]2)c1 42.6%
COC(=O)c1ccc(CSc2nc3cc(Cl)ccc3o2)cc1 -7.6%

inhibition, active:
Cc1ccc(-n2c(Cc3cccs3)nnc2SCC(=O)OC(C)C)cc1 67.5%
O=C1c2ccccc2C(=O)c2c1cccc2N1CCN(Cc2ccccc2)CC1 64.6%
COC(=O)c1ccc(CSc2ccc3nnc(-c4ccccc4)n3n2)o1 96.2%
O=C(CNC(=O)OCc1ccccc1)Oc1cc2oc(=O)cc(-c3ccccc3)c2cc1Cl 75.7%
Cc1ccc(NC(=O)C(C)c2cccc(C(=O)c3ccccc3)c2)cc1 (stereo unspecified) 57.9%
COC(=O)c1ccccc1NC(=O)C1CCN(S(=O)(=O)c2cc(OC)ccc2OC)CC1 92.2%
Nc1nc2n(n1)C(c1ccco1)CC(c1ccc(Cl)c(Cl)c1)N2 (stereo unspecified) 50%
CC1CN(C2CCCCC2)c2nc3c(c(=O)n(C)c(=O)n3C)n2C1 (stereo unspecified) 82.2%
CC(C)C[C@H](NC(=O)NCCc1ccc(Cl)cc1)C(=O)O 59.9%
COc1ccc(CCNC(=O)C2CCCN(Cc3nc(-c4cccc(Cl)c4)oc3C)C2)cc1OC (stereo unspecified) 58.8%
COC(=O)c1ccc(CSc2nc3ccccc3c(=O)n2-c2cccc(OC)c2)o1 100%
O=C(CN1CCN(S(=O)(=O)c2ccc(Cl)s2)CC1)NCc1ccc(Cl)cc1 55.1%
CCNS(=O)(=O)c1ccc(NC(=O)Nc2cccc(OC)c2)cc1 59.5%
